Screens (PubChem BioAssay)
HT1080-NT tox: kills 2HG-producing HT-1080-NT fibrosarcoma cells | HT-1080-NT fibrosarcoma viability, CellTiter-Glo ATP luminescence, 48 h | Potency, µM (doses to about 46.1 µM), actives largely listed as cytotoxic | 360,000 tested, 1.6% active | AID 686970;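 further: NT is the 2HG producing partner of a matched IDH1 knockdown line; nearly all actives have a fitted effect of over 55% in size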
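Compounds were tested in concentration-response format on HT-1080-NT cells for 48 hours at 37 degrees C. Cell viability came from CellTiter-Glo luminescence; curves were classified by r2, response magnitude and activity.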
DT40 TDP1 CPT: DT40-hTDP1 cell growth loss with CPT. chicken DT40 Tdp1-/-;hTDP1 cells + 20 nM CPT, ATP luminescence, 48 h. Potency, µM (series often up to 46.2 µM), actives largely listed as inhibitors. 420,000 tested, 12% active. AID 686979; further: nearly all actives have a fitted effect of over 55% in size
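Chicken DT40 Tdp1-/- cells complemented with human TDP1, 400 cells/well, exposed to compounds plus 20 nM camptothecin for at least 48 h at 37 C; viability read as ATP content by CellTiter-Glo luminescence.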
TDP1 cell noCPT: qHTS for Inhibitors of human tyrosyl-DNA phosphodiesterase 1 (TDP1): qHTS in cells in absence of CPT. DT40 Tdp1-/- hTDP1 cells, no CPT, ATP luminescence, 48 h. Potency, µM (top dose mostly 46.2 µM), actives largely listed as inhibitors. 420,000 tested, 15% active. AID 686978, 2013; further: nearly all actives have a fitted effect of over 55% in size
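Seeded 400 DT40-hTDP1 cells/well (vehicle DMSO, no 20 nM CPT); pinned compounds; ≥48 hr at 37 °C; CellTiter-Glo luminescence as viability measure.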
ALOX12 inh: ALOX12 (human) lipoxygenase inhibition; P18054; purified 12hLO, xylenol orange hydroperoxide absorbance; Potency, µM (doses to about 108 µM), most hits filed as inhibitors; 580,000 tested, 1.1% active; AID 1671190
Target sequence (P18054 whole entry, looked up): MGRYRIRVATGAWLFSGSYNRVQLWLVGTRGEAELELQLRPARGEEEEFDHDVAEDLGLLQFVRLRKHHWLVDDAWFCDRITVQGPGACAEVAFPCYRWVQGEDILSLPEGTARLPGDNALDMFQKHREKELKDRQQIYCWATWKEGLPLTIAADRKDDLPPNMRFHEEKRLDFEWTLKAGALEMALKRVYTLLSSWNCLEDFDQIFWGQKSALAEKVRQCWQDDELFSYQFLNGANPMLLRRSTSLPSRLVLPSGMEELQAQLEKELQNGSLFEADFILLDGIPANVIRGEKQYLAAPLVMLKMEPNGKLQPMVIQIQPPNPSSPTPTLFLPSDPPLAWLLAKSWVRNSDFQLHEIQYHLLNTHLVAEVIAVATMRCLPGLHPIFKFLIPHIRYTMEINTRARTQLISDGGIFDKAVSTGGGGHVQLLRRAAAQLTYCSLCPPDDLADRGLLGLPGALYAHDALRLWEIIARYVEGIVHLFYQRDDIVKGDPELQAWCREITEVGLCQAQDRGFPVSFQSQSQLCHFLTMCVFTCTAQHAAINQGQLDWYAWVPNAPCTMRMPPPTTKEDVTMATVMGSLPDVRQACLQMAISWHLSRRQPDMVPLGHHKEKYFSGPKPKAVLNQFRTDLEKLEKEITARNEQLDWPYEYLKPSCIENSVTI
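Purified human 12hLO (150 nM final) in 25 mM Hepes, 0.01% Triton X-100, pH 7.0 was preincubated 15 min at room temperature with compound. Then 40 uM arachidonic acid was added, 30 min. Hydroperoxide was read by Fe-XO absorbance ratio 573/405 nm.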
HT1080 IDH1KD tx: HT-1080 IDH1 knockdown cell toxicity (counter line); AID 686971; 360,000 tested, 2% active; HT-1080 IDH1 knockdown viability, ATP luminescence, 48 h; Potency, µM (top dose mostly 46.1 µM), hits mostly cytotoxic
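HT-1080-IDH1KD cells (IDH1 knocked down), 750/well in RPMI with 5% FBS, treated with compound 48 h at 37 degrees C. Viability by CellTiter-Glo luminescence, normalised to DMSO and no-cell wells; concentration-response curves classed.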
IL1B secr inh: inhibitors of inflammasome signaling (IL-1 beta secretion); AID 743279; THP-1 LPS/ATP IL-1B secretion, AlphaLISA, 16 h; hits give low values; 360,000 tested, 4.7% active; activity change, % at 57.5 µM; in the data active means activity change below about -50%; inconclusive means mostly about -30% to -49%
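Secreted IL-1B measured by AlphaLISA bead assay after 16 h compound exposure of THP-1 cells; compounds (final up to 57.5 uM) added 1 h before LPS (250 ng/mL) and ATP (1.25 mM) stimulation; lower signal means less secretion.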
Each line names hits and unclear results; the compound was inactive in the other large screens. The sample as a whole holds a higher share of hits than the screen did. Unless noted, the call rests on the fitted dose curve; in most records, active means well fitted curve in the direction sought with a large enough effect; inconclusive means small, poorly fitted or top-dose-only effect, or another doubt; inactive means no such curve, though single readings can be large; an effect the other way counts as inactive or inconclusive.

O=C(C1CCN(S(=O)(=O)c2cc(Cl)ccc2Cl)CC1)N1CCOCC1	ALOX12 inh inconclusive, IL1B secr inh -57
CCOc1ccc(C(=O)NCc2ccc3c(c2)CCN3C(=O)c2ccc(Cl)cc2)cc1	none (no result: HT1080-NT tox, HT1080 IDH1KD tx, IL1B secr inh)
COc1cc(NC(=O)Nc2ccccc2OCc2cc(=O)n3cccc(C)c3n2)cc(OC)c1	none (no result: HT1080-NT tox, DT40 TDP1 CPT, TDP1 cell noCPT, HT1080 IDH1KD tx, IL1B secr inh)
Cc1nc(C)c(/C(O)=C/c2nc3ccccc3oc2=O)s1	DT40 TDP1 CPT 8.2µM, TDP1 cell noCPT 10µM
COc1ccc(NC(=S)N2CCC3CC2c2c(Cl)cccc23)c(OC)c1 (stereo not drawn)	DT40 TDP1 CPT inconclusive, TDP1 cell noCPT inconclusive, ALOX12 inh inconclusive
O=S(=O)(CCc1ccccc1Cl)c1ccccc1	none (no result: HT1080-NT tox, DT40 TDP1 CPT, TDP1 cell noCPT, HT1080 IDH1KD tx, IL1B secr inh)
CCCC(=O)NC(c1cccs1)c1cc([N+](=O)[O-])c2cccnc2c1O (stereo not drawn)	DT40 TDP1 CPT 23µM, TDP1 cell noCPT 13µM, ALOX12 inh 18µM, HT1080 IDH1KD tx inconclusive, IL1B secr inh inconclusive
Cc1ccc(OCC(O)Cn2c(=N)n(CCN3CCOCC3)c3ccccc32)cc1 (stereo not drawn)	DT40 TDP1 CPT inconclusive, TDP1 cell noCPT 23µM, IL1B secr inh inconclusive
C/C(=N\NC(=O)c1ccc(Cl)cc1)c1cccs1	TDP1 cell noCPT inconclusive, IL1B secr inh -63.2
COCCn1c(C)cc(C2=NNC(=Nc3ccccc3F)SC2)c1C	DT40 TDP1 CPT inconclusive, TDP1 cell noCPT inconclusive, ALOX12 inh inconclusive
CCc1cc(-c2n[nH]c(C)c2-c2nc3ccccc3n2C)c(O)c(CN2CCN(C)CC2)c1O	HT1080-NT tox inconclusive, HT1080 IDH1KD tx inconclusive
O=C(C1CC1)N1CCC(Oc2cccc(C(=O)N3CCCCC3CCO)c2)CC1 (stereo not drawn)	none
COc1ccccc1N1CCN(C(=O)c2cc(S(=O)(=O)N3CCCCC3)ccc2C)CC1	DT40 TDP1 CPT inconclusive, TDP1 cell noCPT inconclusive
Cc1cc(/C=N\NC(=O)c2cccs2)c(C)n1-c1ccc2ncccc2c1	DT40 TDP1 CPT 13µM, TDP1 cell noCPT 10.3µM
O=C(Nc1ccc(Cl)cc1)c1nc[nH]c1C(=O)NCCCCNC(=O)c1[nH]cnc1C(=O)Nc1ccc(Cl)cc1	DT40 TDP1 CPT 5.8µM, TDP1 cell noCPT 4.61µM, IL1B secr inh inconclusive
CCN(CCNC(=O)CC1=C2CCCCC2N(C)C1=O)Cc1ccccc1 (stereo not drawn)	none (no result: HT1080-NT tox, DT40 TDP1 CPT, TDP1 cell noCPT, HT1080 IDH1KD tx, IL1B secr inh)
CCc1ccccc1N(C)C(=O)c1cn(-c2cccc(OC)c2)c(=O)c2ccccc12	DT40 TDP1 CPT 15µM, TDP1 cell noCPT 16µM (no result: HT1080-NT tox, HT1080 IDH1KD tx, IL1B secr inh)
O=[N+]([O-])c1ccc2ncnc(N3CCN(Cc4ccc5c(c4)OCO5)CC3)c2c1	DT40 TDP1 CPT 13µM, TDP1 cell noCPT 9.2µM
CCN1CCN(CCC(=O)Nc2cccc(OC)c2)CC1	none
CC(C)c1ccc(CC(=O)N2CCC2(C)C(=O)Nc2cnc3ccccc3c2)cc1 (stereo not drawn)	HT1080-NT tox inconclusive, DT40 TDP1 CPT 16.4µM, TDP1 cell noCPT inconclusive, HT1080 IDH1KD tx inconclusive
O=C1NC(=S)SC1=Cc1cc(Br)ccc1O	DT40 TDP1 CPT 29µM, ALOX12 inh 25µM, IL1B secr inh inconclusive
CCCOc1ccc(/C=N/Nc2ccccn2)cc1OC	none
C#Cc1cccc(C(=O)NCc2nc(-c3cccc(NC(=O)c4ccccn4)c3)oc2C)c1	DT40 TDP1 CPT inconclusive, TDP1 cell noCPT 23µM (no result: HT1080-NT tox, HT1080 IDH1KD tx, IL1B secr inh)
COc1cc(C2C3=C(CCCC3=O)OC3=C2C(=O)CCC3)ccc1OCc1cccc(F)c1	none (no result: HT1080-NT tox, DT40 TDP1 CPT, TDP1 cell noCPT, HT1080 IDH1KD tx, IL1B secr inh)
COc1ccc2oc(=O)c(C(=O)N3CCCCC3C)cc2c1 (stereo not drawn)	none (no result: HT1080-NT tox, DT40 TDP1 CPT, TDP1 cell noCPT, HT1080 IDH1KD tx, IL1B secr inh)
CCCCNC(=O)c1ccc(C)c(NC(=O)c2ccccc2)c1	none (no result: HT1080-NT tox, DT40 TDP1 CPT, TDP1 cell noCPT, HT1080 IDH1KD tx, IL1B secr inh)
Cc1[nH]n(-c2ccc([N+](=O)[O-])cc2)c(=O)c1C=NCCN1CCN(C(=O)c2ccccc2)CC1	HT1080-NT tox inconclusive, DT40 TDP1 CPT 10µM, TDP1 cell noCPT 10µM, HT1080 IDH1KD tx inconclusive
Cc1ccc2oc(=O)cc(CN3CCN(C/C=C/c4ccccc4)CC3)c2c1	DT40 TDP1 CPT inconclusive, TDP1 cell noCPT 16.4µM
COc1nc(-c2ccccc2)ncc1S(=O)(=O)c1ccccc1	DT40 TDP1 CPT inconclusive, TDP1 cell noCPT inconclusive
COc1cccc(NC(=O)CSC2=Nc3ccccc3C3=NC(CC(=O)NCc4cccs4)C(=O)N23)c1 (stereo not drawn)	DT40 TDP1 CPT 10µM, TDP1 cell noCPT inconclusive (no result: HT1080-NT tox, HT1080 IDH1KD tx, IL1B secr inh)
CSc1nc2ccccc2c(=O)n1CC(=O)c1ccc(C)cc1	none (no result: HT1080-NT tox, DT40 TDP1 CPT, TDP1 cell noCPT, HT1080 IDH1KD tx, IL1B secr inh)
COc1ccc(-c2cc(CNc3nc(NCc4ccccc4OC)nc4ccsc34)on2)cc1	HT1080-NT tox 18µM, DT40 TDP1 CPT 16µM, TDP1 cell noCPT 26µM, HT1080 IDH1KD tx 15µM
